Screening results from PubChem BioAssay.
Compounds with a hit are over-represented: about 4.6% of the library has one in this group of screens.
PfHsp90 set2 = growth inhibition of PfHsp90-expressing yeast, primary screen, antimalarial PfHsp90 inhibitor project, S. cerevisiae, BacTiter-Glo luminescence, single point, set 2 | BacTiter-Glo ATP, 48 h; yeast lacking PDR1 and PDR3 efflux regulators | inhibition, % at 9.4 µM | 310,000 compounds, 0.32% hits | AID 504621, 2011;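 active = every replicate shows inhibition above about 80%, whatever the replicate mean, limit read from the data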;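 note: 0% = DMSO neutral controls and 100% = 20 µM radicicol positive controls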
tim23-1 inh = growth inhibitors of tim23-1 mutant yeast, primary screen, luminescence, uHTS; S. cerevisiae tim23-1 growth, BacTiter-Glo luminescence, 24 h; AID 463212, 2010; inhibition, % at 20 µM; 330,000 compounds, 1.3% hits;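 active = growth inhibition of the mutant yeast at or above 50%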;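 note: temperature-sensitive mutant grown at 25 °C; plate controls were DMSO-treated mutant yeast for no effect and medium wells lacking yeast for full effect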
tim10-1 inh = growth inhibitors of tim10-1 mutant yeast, primary screen, luminescence, uHTS; S. cerevisiae tim10-1 ts strain growth, BacTiter-Glo, 24 h; inhibition, % at 20 µM; 330,000 compounds, 2.2% hits; AID 463190, 2010;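 active = inhibition of at least 40%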;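 note: mutant grown at 25 °C; 0% = DMSO wells with yeast and 100% = wells holding no yeast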
NLRP3 yeast inh = NALP3 inflammasome inhibitors in reconstituted yeast, primary screen, luminescence, uHTS. Yeast reconstituted NLRP3/ASC/caspase-1, beta-gal luminescence, 24 h. inhibition, % at 10 µM. 330,000 compounds, 0.39% hits. AID 2825, 2010;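 active = inhibition of 50% or more; inactive = inhibition below 50%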;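 note: plate controls were induced DMSO wells for no effect and uninduced yeast grown without galactose for full effect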
TIM10 inh = growth inhibitors of isogenic TIM10 control yeast, primary screen, counter-screen for tim10-1 yeast inhibitor project, luminescence, uHTS | 330,000 compounds, 1.4% hits | S. cerevisiae TIM10 strain growth, BacTiter-Glo luminescence, 24 h | inhibition, % at 10 µM;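 active = inhibition of 40% or more at the single tested concentration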;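 note: wild-type TIM10 isogenic control strain grown at permissive 25 °C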
SKKanGAS inh = S. pyogenes SKKanGAS growth inhibitors in kanamycin, primary screen, streptokinase expression inhibitor project, SKKanGAS strain, BacTiter-Glo luminescence. 6 h. inhibition, % at 7.5 µM. 300,000 compounds, 1.3% hits. AID 1662, 2009;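 active = mean replicate score, as percent of positive control median, at least 50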;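 note: strain carries kanamycin resistance gene driven by streptokinase promoter and grows in 40 µg/ml kanamycin; loss of luminescence reflects streptokinase promoter inhibition or plain growth inhibition; 0% = median of DMSO wells and 100% = positive control at its reference dose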
NALP3 yeast conf = NALP3 inhibitors retested in yeast, confirmation, luminescence, single concentration; inhibition, % at 10 µM; yeast expressing human NALP3; shares compounds with NLRP3 yeast inh; 1,300 compounds, 81% hits; in the data active = inhibition above about 48%
The depositor's hits bear a star; / = not tested or not shown.

SMILES | PfHsp90 set2 | tim23-1 inh | tim10-1 inh | NLRP3 yeast inh | TIM10 inh | SKKanGAS inh | others
C[C@]12CCC3C(CC[C@H]4C[C@@H](O)CC[C@]34C)C1C[C@H](Br)[C@@H]2O (stereo not given in full) | / | -28 | -108 | 62* | -167 | / | NALP3 yeast conf=70*
Clc1ccc(C(Cn2ccnc2)OCc2csc3c(Cl)cccc23)c(Cl)c1 (stereo not given) | 86* | 48 | -6 | 21 | -63 | /
Fc1ccc(C(OCCN2CCN(CCCc3ccccc3)CC2)c2ccc(F)cc2)cc1 | 17 | -65 | -54 | 50* | -78 | 5 | NALP3 yeast conf=59*
CC1(C)C2([N+](=O)[O-])CN3CN(C2)CC1([N+](=O)[O-])C3 | -5 | 11 | 14 | 28 | 5 | -9
O=c1c2ccccc2nc(/C=C/c2ccc(F)cc2)n1-c1ccccn1 | / | 12 | 7 | 6 | 13 | 3
Cc1ccc(Cn2cc(C=O)c(-c3ccc(F)cc3)n2)cc1 | -5 | 49 | 29 | 24 | 20 | -4
COC(=O)C1=C(c2ccc3ccccc3c2)C[C@@H]2CC[C@H]1N2C(=O)NCCNC(C)=O | 1 | 13 | 2 | 12 | 0 | /
CC[C@]12CC[C@H](O)CC1=CCC1C2CC[C@]2(C)C(=O)CCC12 (stereo not given in full) | / | -60 | -16 | 67* | -21 | / | NALP3 yeast conf=60*
CCCCn1c(O)c(/C(C)=N/NC(=O)Nc2ccccc2)c(=O)[nH]c1=O | 37 | -4 | 2 | 21 | -1 | 5
CCc1nn(CC(=O)N2CCC3(CC2)OCCO3)c(=O)c2cc3ccccc3n12 | -32 | 7 | 7 | -5 | 4 | -2
COCCNC(=O)c1c(NC(=O)c2ccco2)n(Cc2ccccc2)c2nc3ccccc3nc12 | -12 | 17 | 20 | 14 | 11 | 68*
CCc1ccc(NP(=O)(Oc2ccccc2F)Oc2ccccc2F)cc1 | 18 | 27 | 36 | 0 | 6 | 19
C[C@]12CCC3C(CC[C@H]4C[C@H](OC(=O)c5cccnc5)CC[C@]34C)C1CCC2=O (stereo not given in full) | 0 | 30 | 25 | 54* | 4 | / | NALP3 yeast conf=60*
CCC(=O)N1N=C(c2c(O)n(CCc3ccccc3)c(=O)[nH]c2=O)CC1c1ccc(OC)c(OC)c1 (stereo not given) | / | -6 | -10 | 9 | 3 | 100*
CCOC(=O)[C@@H]1[C@H]2COc3ccc(Br)cc3[C@H]2N2C(=O)N(c3cccc(C)c3)C(=O)[C@]12C | 3 | 34 | 23 | 5 | 15 | /
COc1ccc(OC)c(N=Cc2c(O)n(Cc3ccccc3)c(=S)[nH]c2=O)c1 | 0 | 11 | 9 | -2 | 13 | 51*
O=[N+]([O-])c1ccc(Cl)c(Cl)c1Cl | -50 | -9 | -20 | 2 | 0 | /
COC1CCC(OC2CC(C3(C)CCC4(CC(O)C(C)C(C(C)/C=C(\C)C(=O)C(C)CC(C)C(=O)O)O4)O3)OC3(OC(C4OC(O)(CO)C(C)CC4C)CC3C)C2C)OC1C (stereo not given) | 106* | / | / | / | / | /
C[C@]12CCC3C(CC[C@H]4C[C@H](O)CC[C@]34C)C1CCC2=O (stereo not given in full) | 5 | 39 | 2 | 53* | -18 | / | NALP3 yeast conf=68*
CCN1C[C@]2(COC)CC[C@H](O)[C@@]34C5C[C@H]6[C@H](O)C5[C@](O)(C[C@H]6OC)[C@@H]([C@H](OC)C23)[C@@H]14 (stereo not given in full) | / | 10 | 19 | / | 9 | 2
CC(C)[N+]12CCC(CC1)C(C(O)(c1ccccc1)c1ccccc1)C2 (stereo not given) | -1 | -1 | 5 | 11 | 2 | 11
CC(C)CC1(CCc2ccccc2)C(=O)NC(=O)NC1=O | -9 | / | / | / | / | /
CC12CCC3C(CCC4(O)CC(O)CCC34C=NO)C1(O)CCC2C1=COC(=O)C1 (stereo not given) | 8 | / | / | / | / | /
O=S(=O)(NC1CCCC1)OCC(Cl)(Cl)Cl | -2 | 29 | 7 | 0 | 9 | 5
O=C(N/N=C/c1c(O)n(Cc2ccc(F)cc2)c(=S)[nH]c1=O)c1ccncc1 | -7 | 2 | 9 | 8 | 16 | 101*
SMILES | PfHsp90 set2 | tim23-1 inh | tim10-1 inh | NLRP3 yeast inh | TIM10 inh | SKKanGAS inh | others
C[C@]12CCC3C(CC[C@H]4C[C@H](O)CC[C@]34C)C1C[C@@H](O)[C@@H]2O (stereo not given in full) | / | 4 | -6 | 44 | -8 | /
C[C@]12CCC3C(CC[C@H]4C[C@H](O)CC[C@]34C)C1C[C@@H](CCCCl)[C@@H]2O (stereo not given in full) | / | 42 | 5 | 57* | 12 | / | NALP3 yeast conf=62*
CC/C(=C\C=C\[C@@H]1C=C[C@@H]2CCC[C@H]2[C@@H]1C(=O)c1ccc[nH]1)[C@@H]1O[C@@H]([C@@H](C)C(=O)O)CC[C@@H]1C | / | 21 | 35 | 0 | 12 | 131*
CCC(C)n1c(O)c(/C=N/NC(=O)c2ccncc2)c(=O)[nH]c1=S (stereo not given) | 14 | -5 | 8 | 3 | 11 | 91*
CC(=O)N1N=C(c2c(O)n(C)c(=O)n(C)c2=O)CC1c1ccccc1 (stereo not given) | 6 | 9 | 0 | 1 | 6 | 51*
CN1C(=O)NC(=O)/C(=C/c2ccc([N+](=O)[O-])o2)C1=O | / | 10 | 9 | 8 | -1 | 6
COC(=O)C1=C(c2ccc(F)cc2F)C[C@@H]2CC[C@H]1N2C(=O)NCCOc1ccccc1 | -12 | 25 | -10 | 13 | -5 | /
CSc1ncc(/C=C2/C(=O)NC(=O)N(c3ccc(Cl)cc3)C2=O)cn1 | 16 | / | / | / | / | /
CC(=O)N1N=C(c2cccnc2)CC1c1ccccc1O (stereo not given) | -1 | -4 | -18 | -1 | -8 | -3
CC(=O)OC1CCC2(C)C(CCC3C2CC(=O)C2(C)C3CC(N3CC3)C2C(C)=O)C1 (stereo not given) | -6 | / | / | / | / | /
Oc1cc(Cl)c(Cl)c(Cl)c1Cl | 104* | / | / | / | / | /
C[C@]12CCC3C(CC[C@H]4C[C@H](O)CC[C@]34C)C1C[C@H](O)[C@@H]2O (stereo not given in full) | 14 | 31 | 5 | 51* | 0 | / | NALP3 yeast conf=50*
